# “And” between values parts separate entries of the source, which are not always exact repeats. Identical values can stand only once. About 350 (0.27%) of roughly 130,000 compounds were called active. This is one part of a sample in which actives are shown more often than they occur. Unmarked numbers belong to inactive results. Rule as the data show it: active = z-score below about -2 (passing the limit was not always enough); inactive = the rest.
# Assay: PubChem AID 504770
# Settings: E. coli YBA685 rctB-dependent plasmid, OD600 growth, 3 h; active compounds read low
row,SMILES,z-score
1,CN(C)[C@@H]1C(=O)C(C(N)=O)=C(O)[C@@]2(O)C(=O)C3=C(O)c4c(O)ccc(Cl)c4[C@@H](O)[C@H]3C[C@@H]12,-2.25 (active)
2,COc1ccc(-c2nc3cc(N=Cc4cccc(OC)c4O)ccc3o2)cc1,0.1
3,CC1(C)COC(Nc2ccc(Cl)c(Cl)c2)=N1,-0.6
4,c1ccn2c(c1)nc1nc3nonc3nc12,-5.05 (active)
5,N#CC1(C#N)C(c2ccc(Cl)c(Cl)c2)C1(C#N)C#N,-6.85 (active)
6,CC(C)N1CCC(=O)N(c2ccccc2Cl)C1=O,0.25
7,CC(N)C(=O)Nc1ccc2c(c1)Cc1ccccc1-2 (configuration not stated),-1.1
8,COc1ccc(C2C(C#N)(C#N)C2(C#N)C#N)cc1,0.05
9,CCCCn1c2ccccc2c2n[nH]c(=S)nc21,-0.4 and 1.45
10,O=C(Nc1ccc(Cl)c(Cl)c1)Nc1ccnn1C1CCCCC1,-1.3
11,CCOC(=O)c1ccc(-c2cc(=O)c3ccccc3o2)cc1,-0.3
12,O/N=C/c1cccc(Cl)c1,-0.05
13,CCN1CCN(c2ccc(NC(=O)[C@H](Cc3ccccc3)N3Cc4ccccc4C3=O)cc2)CC1,1.2
14,O=C(CSC1=NCCS1)Nc1cc(C(F)(F)F)ccc1Cl,-0.55
15,COc1cc(CNc2ccc3[nH]c(=O)[nH]c3c2)ccc1OCC(N)=O,1.6
16,Cc1c(OCC#N)ccc2c3c(c(=O)oc12)CCC3,-0.7
17,COC(=O)CN1C(=O)C(C)(C)Oc2ccc(C(=O)Nc3cccc(OC)c3)cc21,-0.45
18,Cc1cnc(NC(=O)CSc2nc3sc4c(c3c(=O)n2C)CCCC4)s1,-1.2
19,Cc1ccccc1NC(=O)CSC(=O)c1ccccc1,0.6
20,Cc1ccccc1C(CC(=O)O)N1Cc2ccccc2C1=O (configuration not stated),-0.8
21,N#CC(c1ccc(F)cc1)N1CCOCC1 (configuration not stated),-1.05
22,CCOc1ncccc1C(=O)OCC(=O)N1C(C)CCCC1C (configuration not stated),-5.9 (active)
23,O=C1CCC(C2CCC(=O)CC2)CC1,-0.55
24,CN(C)c1ccc(/C=N/S(=O)(=O)c2ccccc2)cc1,-1.15

row,SMILES,z-score
1,N#Cc1c(SCC(=O)C23CC4CC(CC(C4)C2)C3)sc2c(=O)[nH]c(=O)[nH]c12,-0.7
2,O=c1c(/C=N/O)coc2ccc(Cl)cc12,-3.05 (active)
3,O=c1cc(O)nc2ccccn12,1.45
4,CN1CCC(OC(=O)c2ccc3c(c2)OCCO3)CC1,-0.5
5,COC(=O)c1sc(=S)n(-c2ccc(C)cc2)c1N,0.95
6,O=C(COC(=O)/C=C/c1cn(-c2ccccc2)nc1-c1ccccc1)NC1CC1,-2.45
7,c1ccc(-n2nnnc2Sc2nc(C3CC3)n(-c3ccccc3)n2)cc1,0.25
8,CCc1nc2ccccc2n1CCO,0.6
9,CCc1cccc(NC(=O)CC(=O)Nc2ccc3nc4n(c(=O)c3c2)CCCCC4)c1,0.6
10,N#Cc1c(=O)c2nc(NCCc3ccccc3)ncc2n2c(=O)c3cc(Br)ccc3[nH]c12,-1.25
11,CC(C(=O)O)C(C(=O)O)C(C)c1ccccc1 (configuration not stated),-0.7
12,CN(C(=O)Cn1nc(C(F)(F)F)c2c1CCC2)C1CCCCC1,-0.25
13,CC(C)CNC(=O)c1ccc(N(C)C)cc1,-1.2
14,COc1cccc(/C=N/NC(=O)Cc2ccccc2)c1,-0.6
15,CC(Sc1nc(N)nc(N)n1)C(=O)NC1(C#N)CCCCC1 (configuration not stated),-0.4
16,O=C(O)C(Cc1ccccc1)Nc1ncnc2sc3c(c12)CCC3 (configuration not stated),0.65
17,Cc1nc(N)nc(CSc2ccc(Cl)cc2)n1,1.4
18,CCOC(=O)N1CCN(c2nc(-c3ccccc3)no2)CC1,0
19,CS(=O)(=O)N1CCN=C1SCc1cccnc1,-0.85
20,Cc1cc(C(=O)COC(=O)C2CC2C)c(C)n1-c1cccc(S(=O)(=O)N2CCOCC2)c1 (configuration not stated),-0.5
21,O=C(COc1c(-c2ccco2)oc2ccccc2c1=O)NCCc1ccccc1,0.9
22,Cc1ccccc1C(=O)Nc1ccccc1N1CCN(C)CC1,0.25
23,O=C(CSC1=NC2(CCCC2)Nc2ccccc21)Nc1ccc2c(c1)OCCO2,0

# From PubChem BioAssay AID504770 (ICCB-Longwood Screening Facility, Harvard Medical School, 2011)
